Results on 63 compounds are retold here after paper PMC4336329 (PLoS ONE, 2015).

SMILES strings stand for the structures. Among all 310,000 compounds or so, about 14,000 (4.5%) showed an effect of 50% or more. The effect is printed as a negative number. The full list was thinned out, with strong results kept by preference.
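Further: peak tail current of the secondary pulse compared with the same well before compound.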

The target in this assay is human ether-à-go-go-related gene (hERG) potassium channel (human, UniProt Q12809). Kind of assay: primary screen, population patch clamp on CHO cells stably expressing hERG; higher = less effect of the substance.
Sequence of human ether-à-go-go-related gene (hERG) potassium channel (Q12809 whole entry, looked up): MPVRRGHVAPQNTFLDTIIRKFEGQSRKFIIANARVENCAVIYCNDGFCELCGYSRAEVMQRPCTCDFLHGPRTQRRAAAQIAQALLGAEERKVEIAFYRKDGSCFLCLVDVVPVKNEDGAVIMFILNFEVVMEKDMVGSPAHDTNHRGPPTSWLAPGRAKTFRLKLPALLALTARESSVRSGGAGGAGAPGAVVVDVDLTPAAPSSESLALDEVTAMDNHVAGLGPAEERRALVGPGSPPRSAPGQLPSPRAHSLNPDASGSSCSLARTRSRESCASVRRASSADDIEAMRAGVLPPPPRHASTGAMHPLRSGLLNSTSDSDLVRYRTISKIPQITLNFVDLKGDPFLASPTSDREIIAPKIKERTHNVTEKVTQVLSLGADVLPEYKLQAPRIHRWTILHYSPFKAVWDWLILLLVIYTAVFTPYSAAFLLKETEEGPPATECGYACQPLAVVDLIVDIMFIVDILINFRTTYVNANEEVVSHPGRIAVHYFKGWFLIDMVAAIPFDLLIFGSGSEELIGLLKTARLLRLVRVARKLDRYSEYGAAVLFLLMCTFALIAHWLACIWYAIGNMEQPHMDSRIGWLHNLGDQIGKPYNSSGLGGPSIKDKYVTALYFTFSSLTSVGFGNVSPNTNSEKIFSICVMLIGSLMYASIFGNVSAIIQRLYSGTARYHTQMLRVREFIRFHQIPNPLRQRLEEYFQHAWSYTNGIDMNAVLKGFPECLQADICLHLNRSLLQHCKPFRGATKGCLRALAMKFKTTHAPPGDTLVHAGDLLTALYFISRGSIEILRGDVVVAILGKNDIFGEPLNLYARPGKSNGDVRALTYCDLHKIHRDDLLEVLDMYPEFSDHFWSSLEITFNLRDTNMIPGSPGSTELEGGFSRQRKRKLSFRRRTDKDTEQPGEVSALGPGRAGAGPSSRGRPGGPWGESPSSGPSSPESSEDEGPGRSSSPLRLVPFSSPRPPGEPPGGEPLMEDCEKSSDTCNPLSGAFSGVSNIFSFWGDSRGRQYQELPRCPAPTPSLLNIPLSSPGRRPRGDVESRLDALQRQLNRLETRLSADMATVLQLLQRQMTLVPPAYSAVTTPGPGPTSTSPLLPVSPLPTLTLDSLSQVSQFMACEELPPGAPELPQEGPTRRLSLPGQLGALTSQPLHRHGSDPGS
For the compound `Cc1ccc(C(=O)c2cc(C)sc2NC(=O)CN2CCN(C(=O)c3ccco3)CC2)cc1`, the “hERG current change (%, negative = inhibition) at 10uM” value is on record as -11.7%. Under `COc1ccc(C2N(C(=O)CN3CCCC3)CCCN2S(=O)(=O)c2ccccc2)cc1` (stereo not drawn) stands -15.8%; under `CC(=O)c1sc(NC(=O)C2CC(=O)N(Cc3ccccc3)C2)nc1-c1ccccc1` (stereo not drawn), -15%; under `Cc1ccc(-c2[nH]ncc2C(=O)c2ccc(Br)cc2)c(O)c1`, -9.43%. Under `O=C(Cc1csc(NC(=O)Nc2cccc(Cl)c2)n1)NCc1ccccn1` stands -5.14%; under `COCCNC(=O)/C(C#N)=C/c1c(N2CCN(c3ccccc3)CC2)nc2c(C)cccn2c1=O`, 5.92%. Under `COc1ccc(NC(=O)CSc2ccc3nnc(-c4cccnc4)n3n2)c(OC)c1` stands -32.4%.

As for `COc1ccccc1C(=O)Nc1ccnn1C1CCN(CCCc2ccccc2)CC1`, the “hERG current change (%, negative = inhibition) at 10uM” value was -78.3%.

In the case of `N#Cc1ccc2ccn(CC(=O)NCc3ccccc3)c2c1`, the “hERG current change (%, negative = inhibition) at 10uM” value came out at -1.22%.

In the case of `Cc1ccc(NC(=S)NCCc2c[nH]c3ccccc23)cc1`, the “hERG current change (%, negative = inhibition) at 10uM” value is on record as -1.12%. For `COc1ccccc1NC(=O)CSc1nc2ccccc2c(=O)n1CC1CCCO1` (stereo not drawn) the value was 2.49%; for `O=C(Nc1ccccc1)c1cc(S(=O)(=O)N2CCCCC2)ccc1N1CCOCC1`, 1.08%. On to `CCOC(=O)c1c(NC(=O)CSc2cccc[n+]2[O-])sc(C(=O)Nc2ccccc2)c1C`, for which the “hERG current change (%, negative = inhibition) at 10uM” value is reported as -30.1%.

Take `C=CCn1c(SCC(=O)N2CCCC2=O)nc2sc(CC)cc2c1=O`: the “hERG current change (%, negative = inhibition) at 10uM” value is recorded as -70.9%.

As to `Cc1c(C(=O)NCc2ccc(S(N)(=O)=O)cc2)oc2ccc(Cl)cc12`, the “hERG current change (%, negative = inhibition) at 10uM” value turned out to be 10%.

With `COc1ccc(CC(=O)OC(C)C(=O)c2ccc(C)cc2)cc1` (stereo not drawn), the “hERG current change (%, negative = inhibition) at 10uM” value is recorded as 20.4%.

`Br.O=C(CN1CCCCC1CO)c1ccc(OC(F)F)cc1` (stereo not drawn): the “hERG current change (%, negative = inhibition) at 10uM” value is recorded as -68.2%.

For `O=C(CSc1nncc2ccccc12)Nc1ccc(C(=O)O)cc1`, the “hERG current change (%, negative = inhibition) at 10uM” value is listed as 10.6%. For `CC[n+]1c(/C=C(/C)SC)sc2ccccc21.COS(=O)(=O)[O-]` the value was 5.99%; for `COc1ccc(CCC(=O)NCc2cn3ccccc3n2)cc1`, -2.46%; for `CCOc1ccccc1N1CCN(c2nc(N)c(C#N)c(CC#N)c2C#N)CC1`, -37.2%. Regarding `CSc1cccc(NC(=O)c2ccccn2)c1`, the “hERG current change (%, negative = inhibition) at 10uM” value is listed as 7.57%. `CC1CCC(C(C)C)C(OCC(O)CN2CCN(Cc3ccccc3)CC2)C1.Cl` (stereo not drawn): the “hERG current change (%, negative = inhibition) at 10uM” value is given as -66.5%. Under `CC(NC(=O)/C(=C/c1cccc([N+](=O)[O-])c1)NC(=O)c1ccco1)C(=O)O` (stereo not drawn) stands 0.397%. Under `CCOC(=O)C1(CC2CCCCO2)CCN(C(=O)Nc2ccccc2)CC1` (stereo not drawn) stands 12%. Under `O=C(c1cccs1)N1CCN(c2nnc(-c3ccccc3)c3ccccc23)CC1` stands -76.5%.

Regarding `COC(=O)c1ccccc1NC(=O)CN1CCC(NC(=O)c2ccc(C)cc2)CC1`, the “hERG current change (%, negative = inhibition) at 10uM” value is 8.67%. With `O=C(OCC(=O)N1CCN(C(=O)c2ccco2)CC1)c1ccccc1Cc1ccccc1`, the “hERG current change (%, negative = inhibition) at 10uM” value is given as -56.3%. As to `CC(=O)OCC(=O)N1CCN(c2ccc([N+](=O)[O-])cc2)CC1`, the “hERG current change (%, negative = inhibition) at 10uM” value is given as -63.3%. As to `c1ccc(C2Nc3ccccc3-c3nc4ccccc4n32)cc1` (stereo not drawn), the “hERG current change (%, negative = inhibition) at 10uM” value is -18.1%. Under `CC(C)c1ccccc1OCC(=O)NCC(c1cccs1)N1CCOCC1` (stereo not drawn) stands -50.2%; under `C/C=C(/C)C(=O)OC1c2c(ccc3ccc(=O)oc23)OC(C)(C)C1OC(=O)/C(C)=C\C` (stereo not drawn), -12.3%; under `CCOC(=O)C1(Cc2ccccc2)CCCN(Cc2ccncc2)C1` (stereo not drawn), -17.4%. For `Cc1nonc1C1CCCN1Cc1cn[nH]c1-c1ccc(-c2ccccc2)cc1` (stereo not drawn) the value was -24.6%; for `NS(=O)(=O)c1ccc(NC(=O)COC(=O)CSc2n[nH]c(-c3ccccc3)n2)cc1`, 12%. Under `CC(=O)c1ccc(S(=O)(=O)Nc2ccc(-n3cnnn3)cc2)cc1` stands -6.16%. On to `O=C(NCc1ccco1)c1cc2ccccc2o1`, for which the “hERG current change (%, negative = inhibition) at 10uM” value was found to be 11.8%.

For `O=C(Nc1ccccc1)N1CCN(c2ccc(F)cc2)CC1`, the “hERG current change (%, negative = inhibition) at 10uM” value is given as -7.74%. Under `CCCc1cc(NCCN(C)C)n2c(nc3ccccc32)c1C#N` stands -7.73%.

With `COc1ccc(C(=O)NCC(C)NC(=O)c2ccc(OC)c(Br)c2)cc1Br` (stereo not drawn), the “hERG current change (%, negative = inhibition) at 10uM” value came to 4.83%. For `CCCCN(CC)CCNC(=O)c1cc2c(-c3ccc(Cl)cc3)nn(C)c2s1` the value was -74.8%; for `Cc1cc(C(=O)OCC(=O)NCc2ccco2)c(C)n1-c1ccc(F)cc1`, -28.3%; for `Fc1ccc(-c2c[nH]c(=S)n2Cc2ccccc2)cc1`, -38%.

`Cc1ccc(-n2c(=O)[nH]c3c(oc4ccccc43)c2=O)cc1`: the “hERG current change (%, negative = inhibition) at 10uM” value is on record as -0.961%. For `COc1ccccc1N1CCN(c2ccnc3cc(Cl)ccc23)CC1` the value was -43.4%; for `Cc1ccc(C(=O)Nc2ccc(NC(=O)c3ccc(C)o3)cc2)o1`, -1.94%; for `CCOC(=O)N1CCN(c2cc(N3CCOCC3)c(F)cc2[N+](=O)[O-])CC1`, -18.2%. Under `Cc1ccc(S(=O)(=O)NCC2CCC(C(=O)NCCCN3CCOCC3)CC2)cc1` (stereo not drawn) stands 10.8%. For the compound `O=C(Nc1ccc(F)c(F)c1)c1cccnc1`, the “hERG current change (%, negative = inhibition) at 10uM” value amounted to 0.898%. For `C=CCOc1ccccc1CN1CCCCCC1` the value was -18.9%; for `CC(=O)c1cc(CN2CCC(n3nccc3NC(=O)c3ccccc3Cl)CC2)cs1`, -56.5%; for `CN(C)CCCN(C(=O)c1ccc2c(c1)OCCO2)c1nc2ccc(Cl)cc2s1.Cl`, -39.9%. Under `CCN1CCCC1CNC(=O)Cn1cnc2sc(C)c(S(=O)(=O)N3CCC(C)CC3)c2c1=O` (stereo not drawn) stands -14.5%; under `CCOC(=O)C1CCCN(C(=O)COc2ccc(N(C)S(=O)(=O)c3ccc(C)cc3)cc2)C1` (stereo not drawn), -56.8%; under `O=C(COc1ccc(C(=O)c2ccc(F)cc2)cc1)NCc1ccc(F)cc1`, 4.49%. Under `O=C(OCn1nnc2ccccc2c1=O)C1CCCCC1` stands 5.57%; under `C#CCOc1ccc(/C=C2/C(=O)N(c3cccc(C(=O)O)c3)N=C2C)cc1OC`, -2.13%; under `Cc1ccc(S(=O)(=O)Nc2c(NC3CCCCC3)c3ccccc3oc2=O)c(C)c1`, -19.6%. As to `COc1cccc(N2C(=O)C3CCCN3C2c2ccc(Cl)cc2)c1` (stereo not drawn), the “hERG current change (%, negative = inhibition) at 10uM” value is recorded as -1.05%. On to `CCN(CC)CCCn1c(=S)[nH]c2cc(C(=O)OC)ccc2c1=O`, for which the “hERG current change (%, negative = inhibition) at 10uM” value is recorded as -33%. Under `N#CC(C#N)=Cc1c[nH]c(=O)c(C#N)c1Nc1ccccc1` stands 16.1%; under `Cc1cccc(OCC(=O)N=Nc2c(O)[nH]c3ccc([N+](=O)[O-])cc23)c1`, -2.59%; under `COC(=O)c1c(SCc2ccc(C#N)cc2)nc(=O)[nH]c1C`, -76.9%.
